Sampled rows, rich in hits. Any-hit rate of the full collection: about 3.1%.
Peg3 promoter = inhibitors of Peg3 promoter | HeLa PEG-Prom luciferase reporter, luminescence, overnight | inhibition, % at 20 µM | 1.7% of 360,000 active;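 active = inhibition of at least 50% at 20 µM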
CF NFkB inh = blocks PAF-induced NF-kB reporter in cystic fibrosis cells; KKLEB NF-kB-GFP reporter, GFP fluorescence overnight; inhibition, % at 5 µM; 0.86% of 360,000 active;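 active = at least 50% inhibition at 5 µM, scaled per plate between neutral and stimulator controls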;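 note: PAF is a Pseudomonas aeruginosa culture filtrate used as stimulus; plate controls were PAF-stimulated DMSO wells for no effect and unstimulated DMSO wells for full effect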
TRAIL sens C8 = sensitizes caspase-8 expressing cells to TRAIL; NB7+C8 cells + TRAIL, ATPlite viability luminescence; inhibition (viability loss, TRAIL sensitization), % at 10 µM; 1% of 360,000 active; AID 624354;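 active = compounds causing at least 50% loss of cell viability in the single-dose screen, relative to plate controls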
HIF-2a block = inhibitors of HIF-2a | 786-0 RCC cells HIF-2a reporter, luciferase luminescence, overnight | inhibition, % at 18.8 µM | 0.72% of 360,000 active;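 active = inhibition of the luminescence signal of 40% or more relative to plate controls, in a single-dose primary screen at 18.75 µM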
KKLEB cytotox = counter-screen for CF NF-kB inhibitors: cytotoxicity; KKLEB CF airway cells viability, ATPlite luminescence, overnight; stronger effect = lower value; cells stimulated with P. aeruginosa culture filtrate; activity change (cytotoxicity), % at 5 µM; 0.36% of 360,000 active;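 active = corrected activity change at or below -50% at 5 µM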
PPC-1+TRAIL kill = PPC-1 cancer cell killing with TRAIL present | AID 1443 | cell killing (% activity), % at 4 µM or 5 µM | 0.41% of 220,000 active | PPC-1 cells + TRAIL, ATPLite viability luminescence;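 active = cell killing above 50% in the first pass at 4 µM, then a duplicate retest at 5 µM averaging 50% or more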;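 note: plate controls were cells with TRAIL plus DMSO for no effect and medium-only wells lacking cells for full effect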
Numbers without * were called inactive; x = no result shown.

SMILES | Peg3 promoter | CF NFkB inh | TRAIL sens C8 | HIF-2a block | KKLEB cytotox | PPC-1+TRAIL kill
CCCCC(=O)Nc1ccccc1C(=O)OCC(=O)c1ccc2c(c1)OCCO2 | -67.4 | -3.6 | 9.6 | -72.3 | -6.2 | 24.7
Cc1cccc(-c2noc(-c3csc([C@@H]4C[C@H](O)[C@@H](CO)O4)n3)n2)c1 | -299.9 | 15.3 | 51.1* | -235.5 | -3.4 | x
O=c1c2c(nc3cc(-c4cccc(F)c4)[nH]n13)CCC2 | -149.9 | 9.7 | 22.4 | -132.4 | -4.3 | 25.0
Cc1ccc(C2C(C#N)=C(N)Oc3cc4c(cc32)OCO4)cc1 (stereo not drawn) | 27.4 | 7.5 | -0.4 | 24.8 | -13.3 | 8.5
N#Cc1nc(NCC(F)F)nc(Nc2cc(F)cc(F)c2)n1 | 107.1* | 73.1* | 50.1* | 7.7 | 19.6 | x
COc1cc(OC)cc(-c2sc3ccc(OC)cc3c2C#CC2(N)CCCCC2)c1 | 94.9* | 32.8 | 37.2 | 0.5 | -29.2 | x
C=CCOC(=O)c1[nH]c2c(c1C)C(=O)CC(c1ccco1)C2 (stereo not drawn) | x | x | x | x | x | 6.8
CCc1c(O)nc(SCC(=O)Nc2ccccc2)n(-c2ccccc2C)c1=O | 3.0 | -22.2 | -7.9 | -0.6 | 7.5 | x
O=C1N(c2ccccc2C(F)(F)F)O[C@@]1(c1ccccc1)C1CCCC1 | 69.5* | 29.4 | 4.4 | 21.8 | -1.8 | x
Cc1cccc2sc(N(CCCN(C)C)C(=O)CCc3ccccc3)nc12 | 104.0* | 21.9 | 15.5 | 10.3 | -15.1 | 3.9
O=C(NCc1ccccc1)C1c2ccccc2OCC(=O)N1CC(F)(F)F (stereo not drawn) | x | x | -7.3 | 2.8 | x | x
CC(=O)C1CCC2C3CCC4=CC(=O)CCC4(C)C3(F)C(O)CC12C (stereo not drawn) | 9.9 | 60.9* | 14.8 | 15.1 | -2.7 | x
CCN1CCCC1CNC(=O)c1cc2cc(F)ccc2[nH]1 (stereo not drawn) | 5.1 | -6.1 | -19.2 | 9.0 | 6.6 | x
COc1ccc(-n2nc(C(=O)NCC(=O)NCCCN3CCOCC3)c3ccccc3c2=O)cc1Cl | -12.2 | 4.3 | -17.4 | 7.2 | -5.9 | x
O=C(Nc1ccc(Cl)c(Cl)c1)c1ccc(Cl)c(Cl)c1 | -127.0 | -1.6 | -1.1 | -272.4 | -3.4 | 2.0
Cn1cc(CN2CCC(C(=O)NC(c3ccc(-c4ccccc4)cc3)c3cnccn3)CC2)c2ccccc21 (stereo not drawn) | 107.2* | 37.6 | 46.1 | -29.8 | -27.6 | x
CN(C)c1ccc(C=c2c3ccccc3n3c2c2ccccc2[n+]3C)cc1 | 71.4* | 23.0 | 34.6 | -8.7 | -7.6 | x
O=S(=O)(c1ccc(-c2nc3ccccc3s2)cc1)N1CCCC1 | -105.1 | -5.1 | 7.7 | -107.7 | -1.4 | -1.4
COc1ccc(CNC(=O)c2cn(Cc3ccccc3OC)c(=O)s2)cc1 | 18.4 | 3.0 | -16.7 | -10.8 | -10.8 | x
O=C(COc1ccccc1/C=C1\SC(=S)NC1=O)Nc1ccc(F)cc1 | 20.6 | 51.9* | 8.4 | -30.5 | 2.3 | x
Nc1nc(Nc2ccccc2)sc1C(=O)c1ccccc1 | 91.1* | 87.4* | 17.5 | -381.0 | -19.7 | 18.9
CC(=O)C(=Cc1ccc(C(=O)O)cc1)C(C)=O | 11.0 | 4.2 | 5.2 | 12.5 | 6.5 | 10.4
COc1ccc(C=Cc2ccc3ccccc3n2)c(OC)c1 | -56.6 | 1.4 | 70.0* | 11.0 | -36.6 | x
Cc1cccc(CSc2nc3ccccc3c(=O)n2C)c1 | 5.4 | 10.9 | 15.4 | 5.4 | -8.1 | x
Cc1ccc(S(=O)(=O)Nc2ccc(NC(=O)Nc3cccc(C(F)(F)F)c3)cc2)cc1 | 95.7* | 48.6 | -4.8 | 7.4 | -38.9 | -1.1
SMILES | Peg3 promoter | CF NFkB inh | TRAIL sens C8 | HIF-2a block | KKLEB cytotox | PPC-1+TRAIL kill
CCC(C)(C)C1CCc2[nH]nc(C(=O)NCCCNC(=O)OC(C)(C)C)c2C1 (stereo not drawn) | 28.1 | 23.8 | -10.2 | 1.3 | -9.1 | x
Cc1ccc(-c2nn(CC(=O)NCc3cc(-c4nn(C)c(=O)c5ccccc45)ccc3C)c(=O)c3ccccc23)cc1 | 70.5* | 0.0 | 62.5* | 1.6 | 7.7 | 31.5
S=c1[nH]nc(-c2cc(-c3ccccc3)n[nH]2)n1/N=C/C=C/c1ccccc1 | -28.1 | -6.5 | -15.1 | -29.3 | 2.7 | 18.7
CC(C)C[C@H]1CN=C(Nc2ccccc2)N1CC1CCCC1 | 0.9 | -6.0 | 1.2 | 8.3 | 4.4 | x
COCCn1c(=NC(=O)c2ccc(S(=O)(=O)N3CCc4ccccc4C3)cc2)sc2cc(OC)ccc21 | 12.5 | 55.3* | -11.2 | 10.4 | -68.9* | 11.1
COc1ccc(OC)c(NC(=O)Nc2nc(C(N)CCc3ccccc3)cs2)c1 (stereo not drawn) | 100.2* | 24.1 | 34.0 | -22.7 | -18.3 | x
C[C@@H]1CN([C@H](C)CO)S(=O)(=O)c2ccc(Br)cc2O[C@H]1CN(C)C(=O)Cc1ccccn1 | 8.2 | -7.3 | -3.1 | 10.9 | -0.6 | x
CCOc1cc2c(cc1/C=C/c1noc(C)c1[N+](=O)[O-])OC(C)C2 (stereo not drawn) | 17.9 | -86.6 | -4.0 | -6.7 | 0.7 | x
CCNC(=O)C1(C)CCN(C(=O)c2ccc3c(c2)OCO3)C1 (stereo not drawn) | 5.8 | 11.1 | -20.1 | 10.9 | -5.0 | x
O=C(Oc1ccc2c(c1)OCC2=O)c1ccc(Cl)cc1 | 1.0 | -4.8 | 8.9 | 18.0 | 4.9 | -2.4
O=C(/C=C/c1ccncc1)c1ccc2c(c1)OCCO2 | 105.0* | 10.2 | -3.0 | 3.1 | -15.7 | 9.4
COc1ccc([N+](=O)[O-])cc1COc1ccc2c(-c3ccccc3)cc(=O)oc2c1 | 16.1 | 66.6* | 20.1 | 17.0 | -52.4* | -13.0
COc1cc(C(=O)NC2CCN(C)CC2)ccc1Nc1ncc2c(n1)N(C1CCCC1)CCC(=O)N2C(C)C | 69.4* | -102.1 | 20.8 | -11.5 | -15.1 | x
O=c1cc(-c2ccccc2)[nH]n1-c1ccc([N+](=O)[O-])cc1 | -72.1 | 58.9* | 3.2 | -156.3 | -55.1* | 23.3
CC(C)NC(=O)c1cc(-c2ccc(F)cc2OC(C)C)n[nH]1 | -4.7 | -15.8 | -4.7 | -2.4 | 12.6 | x
CN(Cc1ccccc1)C(=O)COc1cccnc1[N+](=O)[O-] | 1.7 | 10.4 | 0.9 | 15.7 | -7.6 | x
CCCCC(CC)CN=C(N)NC(N)=NCCCCCCN=C(N)NC(N)=NCC(CC)CCCC (stereo not drawn) | 102.6* | 52.4* | 94.9* | 97.8* | -17.0 | x
N=c1c2c(ncn1Cc1ccco1)Oc1c(ccc3ccccc13)C2c1ccccc1 (stereo not drawn) | 80.1* | 33.7 | -3.7 | -51.4 | -31.3 | 25.8
O=C(NCc1ccccc1Cl)c1ccc(CSc2nc3ccncc3[nH]2)cc1 | 23.3 | 20.9 | 0.8 | 1.6 | -12.9 | -5.8

High-throughput results from PubChem.
